# Measurements reported in PubChem BioAssay AID1159580 (chemical genetic matrix, 2015).
# Values joined by “and” are separate entries in the source; they are usually repeats but may differ in a detail not shown here. Identical values can stand only once. About 2,000 (36%) of roughly 5,500 compounds were called active. Not shown: some 18% with an inconclusive outcome. Some of the results follow. Unmarked numbers belong to inactive results. No stated cut-off is given here; in the data, active means normalized growth mostly below about 0.91 (no sharp cut-off); inconclusive means no clear call, values can overlap the other calls; inactive means mostly above about 0.92.
# Assay: chemical genetic growth profiling, strain panel (AID 1159580);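 further: tested at 20 µM; growth read once vehicle control cultures reached saturation at 30 °C; 1 = growth at the plate median or of vehicle wells; lower values mean less growth of the strain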
# Conditions: growth OD
compound,measurement,setting,value
O=c1[nH]cc(F)c(=O)[nH]1,normalized growth,"S. cerevisiae deletion strains, locus YKL009W, strain mrt4, active compounds read low",0.862 (active)
same,normalized growth,"S. cerevisiae deletion strains, locus YKL068W, active compounds read low",0.995
same,normalized growth,"S. cerevisiae deletion strains, locus YKL085W, strain MDH1 (second series), active compounds read low",0.965
same,normalized growth,"S. cerevisiae deletion strains, locus YKL085W, strain MDH1, active compounds read low",0.965
same,normalized growth,"S. cerevisiae deletion strains, locus YKL160W, strain elf1, active compounds read low",0.671 (active)
same,normalized growth,"S. cerevisiae deletion strains, locus YKL190W, strain CNB1, active compounds read low",0.858 (active)
same,normalized growth,"S. cerevisiae deletion strains, locus YKR001C, strain vps1, active compounds read low",0.471 (active)
same,normalized growth,"S. cerevisiae deletion strains, locus YKR026C, strain gcn3, active compounds read low",0.83 (active)
same,normalized growth,"S. cerevisiae deletion strains, locus YKR091W, strain srl3, active compounds read low",1.01
same,normalized growth,"S. cerevisiae deletion strains, locus YLL001W, strain dnm1, active compounds read low",0.456 (active)
same,normalized growth,"S. cerevisiae deletion strains, locus YLL026W, active compounds read low",0.588 (active)
same,normalized growth,"S. cerevisiae deletion strains, locus YLL041C, strain sdh2, active compounds read low",0.849 (active)
same,normalized growth,"S. cerevisiae deletion strains, locus YLR027C, strain aat2, active compounds read low",0.537 (active)
same,normalized growth,"S. cerevisiae deletion strains, locus YLR039C, strain RIC1, active compounds read low",0.601 (active)
same,normalized growth,"S. cerevisiae deletion strains, locus YLR058C, strain SHM2, active compounds read low",0.746 (active)
same,normalized growth,"S. cerevisiae deletion strains, locus YLR102C, strain apc9, active compounds read low",0.943
same,normalized growth,"S. cerevisiae deletion strains, locus YLR113W, strain HOG1, active compounds read low",0.772 (active)
same,normalized growth,"S. cerevisiae deletion strains, locus YLR221C, strain rsa3, active compounds read low",0.411 (active)
same,normalized growth,"S. cerevisiae deletion strains, locus YLR258W, strain gsy2, active compounds read low",0.542 (active)
same,normalized growth,"S. cerevisiae deletion strains, locus YLR262C, strain YPT6 (second series), active compounds read low",0.63 (active)
same,normalized growth,"S. cerevisiae deletion strains, locus YLR262C, strain YPT6, active compounds read low",0.647
same,normalized growth,"S. cerevisiae deletion strains, locus YLR268W, strain sec22, active compounds read low",0.726 (active)
same,normalized growth,"S. cerevisiae deletion strains, locus YLR320W, strain mms22, active compounds read low",0.509 (active)
same,normalized growth,"S. cerevisiae deletion strains, locus YLR330W, strain CHS5, active compounds read low",0.966
same,normalized growth,"S. cerevisiae deletion strains, locus YLR342W, strain FKS1 (second series), active compounds read low",0.743 (active)
same,normalized growth,"S. cerevisiae deletion strains, locus YLR342W, strain FKS1, active compounds read low",0.807 (active)
same,normalized growth,"S. cerevisiae deletion strains, locus YLR357W, strain rsc2, active compounds read low",0.775 (active)
same,normalized growth,"S. cerevisiae deletion strains, locus YLR370C, strain arc18, active compounds read low",0.562 (active)
same,normalized growth,"S. cerevisiae deletion strains, locus YLR371W, strain rom2, active compounds read low",0.867 (active)
same,normalized growth,"S. cerevisiae deletion strains, locus YLR384C, strain iki3, active compounds read low",0.809 (active)
same,normalized growth,"S. cerevisiae deletion strains, locus YLR418C, strain cdc73, active compounds read low",0.819 (active)
same,normalized growth,"S. cerevisiae deletion strains, locus YML016C, strain PPZ1, active compounds read low",0.864 (active)
same,normalized growth,"S. cerevisiae deletion strains, locus YML032C, strain rad52, active compounds read low",0.642 (active)
same,normalized growth,"S. cerevisiae deletion strains, locus YML120C, strain ndi1, active compounds read low",0.464 (active)
same,normalized growth,"S. cerevisiae deletion strains, locus YML124C, strain tub3, active compounds read low",0.914 (active)
same,normalized growth,"S. cerevisiae deletion strains, locus YMR058W, strain fet3, active compounds read low",0.562 (active)
same,normalized growth,"S. cerevisiae deletion strains, locus YMR078C, strain ctf18, active compounds read low",0.994
same,normalized growth,"S. cerevisiae deletion strains, locus YMR125W, strain sto1, active compounds read low",1.12 [resistant] (active)
same,normalized growth,"S. cerevisiae deletion strains, locus YMR129W, active compounds read low",0.701 (active)
same,normalized growth,"S. cerevisiae deletion strains, locus YMR205C, strain PFK2, active compounds read low",0.919
same,normalized growth,"S. cerevisiae deletion strains, locus YMR223W, strain ubp8, active compounds read low",0.613 (active)
same,normalized growth,"S. cerevisiae deletion strains, locus YMR231W, strain pep5, active compounds read low",0.793 (active)
same,normalized growth,"S. cerevisiae deletion strains, locus YMR263W, strain SAP30, active compounds read low",0.957 and 1.01
same,normalized growth,"S. cerevisiae deletion strains, locus YMR307W, strain GAS1, active compounds read low",0.901 and 0.99
same,normalized growth,"S. cerevisiae deletion strains, locus YNL067W, strain RPL9B, active compounds read low",0.84 (active)
same,normalized growth,"S. cerevisiae deletion strains, locus YNL071W, strain lat1, active compounds read low",0.698 (active)
same,normalized growth,"S. cerevisiae deletion strains, locus YNL128W, strain TEP1, active compounds read low",0.784 (active)
same,normalized growth,"S. cerevisiae deletion strains, locus YNL175C, strain NOP13, active compounds read low",1.03
same,normalized growth,"S. cerevisiae deletion strains, locus YNL183C, strain NPR1, active compounds read low",0.611 (active)
same,normalized growth,"S. cerevisiae deletion strains, locus YNL197C, strain WHI3, active compounds read low",1.01
same,normalized growth,"S. cerevisiae deletion strains, locus YNL209W, strain ssb2, active compounds read low",0.647 (active)
same,normalized growth,"S. cerevisiae deletion strains, locus YNL224C, strain SQS1, active compounds read low",0.929
same,normalized growth,"S. cerevisiae deletion strains, locus YNL233W, strain BNI4, active compounds read low",0.843 (active)
same,normalized growth,"S. cerevisiae deletion strains, locus YNL248C, strain rpa49, active compounds read low",0.346 (active)
same,normalized growth,"S. cerevisiae deletion strains, locus YNL250W, strain rad50, active compounds read low",0.848 (active)
same,normalized growth,"S. cerevisiae deletion strains, locus YNL271C, strain bni1, active compounds read low",0.811 (active)
same,normalized growth,"S. cerevisiae deletion strains, locus YNL298W, strain CLA4, active compounds read low",0.905 (active)
same,normalized growth,"S. cerevisiae deletion strains, locus YNL307C, strain MCK1, active compounds read low",0.756 (active)
same,normalized growth,"S. cerevisiae deletion strains, locus YNL322C, strain KRE1 (second series), active compounds read low",0.65 (active)
same,normalized growth,"S. cerevisiae deletion strains, locus YNR049C, strain mso1, active compounds read low",0.647 (active)
same,normalized growth,"S. cerevisiae deletion strains, locus YNR052C, strain pop2, active compounds read low",0.909 (active)
same,normalized growth,"S. cerevisiae deletion strains, locus YOL012C, strain htz1",2.56 [resistant] (active)
same,normalized growth,"S. cerevisiae deletion strains, locus YOL147C, strain pex11, active compounds read low",0.796 (active)
same,normalized growth,"S. cerevisiae deletion strains, locus YOR001W, strain rrp6, active compounds read low",0.193 (active)
same,normalized growth,"S. cerevisiae deletion strains, locus YOR061W, strain CKA2, active compounds read low",0.947
same,normalized growth,"S. cerevisiae deletion strains, locus YOR069W, strain VPS5, active compounds read low",0.858 (active)
same,normalized growth,"S. cerevisiae deletion strains, locus YOR070C, strain gyp1, active compounds read low",0.622 (active)
same,normalized growth,"S. cerevisiae deletion strains, locus YOR080W, strain dia2, active compounds read low",0.809 (active)
same,normalized growth,"S. cerevisiae deletion strains, locus YOR083W, strain WHI5 (second series), active compounds read low",1.03
same,normalized growth,"S. cerevisiae deletion strains, locus YOR083W, strain WHI5, active compounds read low",0.686 (active)
same,normalized growth,"S. cerevisiae deletion strains, locus YOR106W, strain vam3, active compounds read low",0.394 (active)
same,normalized growth,"S. cerevisiae deletion strains, locus YOR136W, strain idh2, active compounds read low",0.902 (active)
same,normalized growth,"S. cerevisiae deletion strains, locus YOR144C, strain elg1, active compounds read low",0.999
same,normalized growth,"S. cerevisiae deletion strains, locus YOR184W, strain ser1, active compounds read low",0.561 (active)
same,normalized growth,"S. cerevisiae deletion strains, locus YOR231W, strain MKK1, active compounds read low",0.549 (active)
same,normalized growth,"S. cerevisiae deletion strains, locus YOR265W, strain rbl2, active compounds read low",0.654 (active)
same,normalized growth,"S. cerevisiae deletion strains, locus YOR270C, strain vph1, active compounds read low",0.397 (active)
same,normalized growth,"S. cerevisiae deletion strains, locus YOR290C, strain snf2, active compounds read low",0.415 (active)
same,normalized growth,"S. cerevisiae deletion strains, locus YOR316C, strain cot1, active compounds read low",0.958
same,normalized growth,"S. cerevisiae deletion strains, locus YPL051W, strain arl3, active compounds read low",0.598 (active)
same,normalized growth,"S. cerevisiae deletion strains, locus YPL055C, strain LGE1, active compounds read low",0.955
same,normalized growth,"S. cerevisiae deletion strains, locus YPL078C, strain atp4, active compounds read low",0.482 (active)
same,normalized growth,"S. cerevisiae deletion strains, locus YPL106C, strain sse1, active compounds read low",0.709 (active)
same,normalized growth,"S. cerevisiae deletion strains, locus YPL240C, strain hsp82, active compounds read low",0.671 (active)
same,normalized growth,"S. cerevisiae deletion strains, locus YPL241C, strain CIN2, active compounds read low",1.03
same,normalized growth,"S. cerevisiae deletion strains, locus YPL256C, strain CLN2, active compounds read low",0.714 (active)
same,normalized growth,"S. cerevisiae deletion strains, locus YPR119W, strain clb2, active compounds read low",1.03
same,normalized growth,"S. cerevisiae deletion strains, locus YPR141C, strain kar3, active compounds read low",1.03
same,normalized growth,"S. cerevisiae deletion strains, locus YPR163C, strain tif3, active compounds read low",0.981
same,normalized growth,"S. cerevisiae deletion strains, locus YPR167C, strain met16, active compounds read low",0.831 (active)
same,normalized growth,"S. cerevisiae deletion strains, strain wtn01, active compounds read low",0.635 (active)
same,normalized growth,"S. cerevisiae strains, strain wild type, active compounds read low",0.776 (active)
